HGIII-sPLA2 inh: human group III sPLA2 inhibitors, primary screen, biochemical, QFRET, BODIPY PC-A2 liposome substrate | Group 3 secretory phospholipase A2 (Homo sapiens), Q9NZ20 | QFRET BODIPY PC-A2 liposome hydrolysis, fluorescence | inhibition, % at 12.2 µM | actives 0.56% (n = 370,000) | AID 743126, 2013;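 active means inhibition above mean plus 3 SD of compounds lying within the high and low control bounds, cut at about 19% in these data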;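 further: 0% = median of test compound wells and 100% = no enzyme DMSO wells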
Target sequence (Q9NZ20 whole entry, looked up): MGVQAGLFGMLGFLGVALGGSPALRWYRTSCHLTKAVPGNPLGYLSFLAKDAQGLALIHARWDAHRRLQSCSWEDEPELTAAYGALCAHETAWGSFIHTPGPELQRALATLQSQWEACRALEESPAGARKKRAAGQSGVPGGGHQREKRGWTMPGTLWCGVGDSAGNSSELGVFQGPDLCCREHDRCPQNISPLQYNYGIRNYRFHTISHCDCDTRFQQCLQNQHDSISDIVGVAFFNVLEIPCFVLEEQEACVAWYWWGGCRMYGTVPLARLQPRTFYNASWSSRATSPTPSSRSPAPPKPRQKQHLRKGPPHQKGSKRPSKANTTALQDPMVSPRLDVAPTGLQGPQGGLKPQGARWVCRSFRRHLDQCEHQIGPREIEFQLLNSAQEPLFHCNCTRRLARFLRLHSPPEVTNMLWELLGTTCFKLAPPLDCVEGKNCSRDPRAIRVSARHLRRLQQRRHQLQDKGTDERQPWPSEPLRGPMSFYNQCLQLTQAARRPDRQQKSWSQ
UBC13 inh: UBC13 polyubiquitin chain formation inhibitors, primary screen, biochemical, TR-FRET, uHTS | Ubiquitin-conjugating enzyme E2 N (Homo sapiens), P61088 | inhibition, % at 20 µM | actives 0.47% (n = 330,000) | AID 485273, 2010; in the data active means inhibition above about 45%, passing the limit was not always enough
SUMO HTRF inh: inhibitors of in vitro SUMOylation cascade, primary screen, biochemical, HTRF, uHTS | inhibition, % at 35 µM | AID 2006, 2009 | actives 0.36% (n = 290,000) | HTRF SUMOylation assay, SAE1/SAE2 + UBC9 | SUMO-conjugating enzyme UBC9 (Homo sapiens), P63279; in the data active means inhibition above about 50%, passing the limit was not always enough
Target sequence (P63279 whole entry, looked up): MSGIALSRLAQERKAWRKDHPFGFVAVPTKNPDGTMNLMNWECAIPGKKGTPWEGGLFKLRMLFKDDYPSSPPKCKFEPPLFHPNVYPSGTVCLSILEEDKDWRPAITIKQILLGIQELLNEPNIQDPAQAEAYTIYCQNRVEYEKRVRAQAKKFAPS
GRIN3A LBD mod: binders of NR3A ligand-binding domain, primary screen, biophysical, differential scanning fluorimetry, uHTS; Glutamate receptor ionotropic, NMDA 3A (GRIN3A) ligand-binding domain; NR3A LBD differential scanning fluorimetry, Tm shift; 0% = protein alone, 100% = glycine-bound protein; Tm shift relative to glycine control, % at 25 µM; actives 2.5% (n = 340,000); AID 1259313, 2017;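 active means melting temperature shift of at least 10% of the positive control shift, at one fixed dose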
hGIII sPLA2 conf: human group III sPLA2 inhibitors, confirmation, biochemical, QFRET, triplicate; shares compounds with HGIII-sPLA2 inh; recombinant hGIII-sPLA2, BODIPY PC-A2 QFRET fluorescence; actives 34% (n = 2,000); inhibition, % at 12.2 µM;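 active means mean inhibition across triplicates above the hit cutoff set in the earlier primary screen, cut at about 19% in these data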;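 further: 0% = enzyme with DMSO and 100% = DMSO wells lacking enzyme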
BODIPY interf: 535nm fluorescence optical interference, confirmation, artefact control for HGIII-sPLA2 inhibitor project, biochemical, QFRET | shares compounds with HGIII-sPLA2 inh | BODIPY FL product fluorescence interference | inhibition, % at 12.2 µM | actives 8.5% (n = 2,000) | AID 743282, 2014;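 active means average inhibition above the solvent-only control mean plus 3 SD, cut at about 6% in these data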;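 further: 0% = DMSO with substrate plus product and 100% = DMSO with substrate alone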
535nm interf DR: 535nm fluorescence optical interference, dose response, artefact control for HGIII-sPLA2 inhibitor project, biochemical, QFRET | shares compounds with HGIII-sPLA2 inh | BODIPY FL product fluorescence interference, cell-free | IC50, µM | 240 tested, under 10 active;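 active means IC50 at or below 10 µM; inactive means IC50 above 10 µM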
Numbers without * were called inactive; nt = not tested or not shown. Shown are actives, neighbours in structure and some others; about 3.3% of the full set was active somewhere.

SMILES | HGIII-sPLA2 inh | UBC13 inh | SUMO HTRF inh | GRIN3A LBD mod | hGIII sPLA2 conf | BODIPY interf | others
O=S(=O)(O)c1cc(O)c(N=Nc2ccc(O)cc2O)c2ccccc12 | 23* | nt | nt | 13* | 19 | 4
Cc1ccc(NC(=S)NNC(=O)CSc2nc3ccccc3c(=O)n2-c2ccc(Cl)cc2)cc1 | 29* | nt | nt | nt | 24* | 2
O=C(Nc1ccc2oc(=O)ccc2c1)c1ccccc1[N+](=O)[O-] | -8 | 0 | -3 | -1 | nt | nt
CCc1csc(N2[C@H](CN(CCOC)S(=O)(=O)c3ccccc3[N+](=O)[O-])[C@H](c3ccccc3)[C@@H]2CO)n1 | 1 | nt | nt | nt | nt | nt
CC/C(=C\c1ccc(N(C)C)cc1)c1ccncc1 | 23* | nt | nt | -1 | 20* | 0
Cc1ccc(-n2c(SCC(=O)C(C)(C)C)nnc2-c2cccc(C)c2)cc1 | 1 | nt | nt | nt | nt | nt
C=CCN(C)CC#CCCCCl | 5 | nt | nt | nt | nt | nt
CC(=O)c1c(C)[nH]c(C(=O)NNC(=O)c2ccc(C)cc2)c1C | 1 | 1 | nt | 4 | nt | nt
COC(=O)C1CN(Cc2cn(Cc3ccccc3)nn2)CCS(=O)(=O)N1Cc1ccccc1 (stereo not given) | -3 | nt | nt | nt | nt | nt
COc1ccc(C(=O)Oc2c(C)occc2=O)cc1OC | 4 | -2 | 11 | 0 | nt | nt
O=C1C(=O)N(Cc2ccc(-c3ccc(Cl)nc3)cc2)c2ccc(OC(F)(F)F)cc21 | 25* | nt | nt | nt | 32* | -2 | 535nm interf DR=>122
Cc1cccc(NC(=O)c2cccc3c2-c2ccccc2C3=O)c1C | 1 | nt | nt | nt | nt | nt
Cc1cc(NS(C)(=O)=O)c(=O)n(Cc2cccc(C(F)(F)F)c2)c1 | 21* | nt | nt | nt | 17 | -7
Cc1cccc(C(=O)NC(=S)NNC(=O)c2ccc(Cl)cc2)c1 | 24* | nt | -106 | -9 | 40* | 5 | 535nm interf DR=>122
CC(Oc1ccccc1F)c1nnc(SCC(=O)NCc2ccc3c(c2)OCO3)o1 (stereo not given) | 84* | 2 | nt | 0 | -1 | -5
CCOC(=O)[C@]12CCCCC/C=C\1N(Cc1ccc(OC)cc1)C(=O)[C@H]2CC(=O)NCc1cccc2ccccc12 | -8 | nt | nt | nt | nt | nt
Cc1nn(-c2ccccc2)c2c1C(c1ccc(O)c(O)c1)N1C(=N2)C(Nc2ccccc2)=Nc2ccccc21 (stereo not given) | -17 | -30 | 33 | 1 | nt | nt
Cc1cc(C)nc(Sc2ccc([N+](=O)[O-])cc2[N+](=O)[O-])n1 | 20* | 3 | -4 | -6 | 3 | -1
Cc1ccccc1NC(=S)NC1CCCC1 | 10 | 6 | 3 | 1 | nt | nt
COc1cccc(NC(=O)n2ccc3ccc(-c4ccc5cc[nH]c5c4)cc32)c1 | -18 | nt | nt | nt | nt | nt
CNC(=S)N/N=C/c1cc(Br)cc(Br)c1O | 44* | -22 | 10 | -3 | 51* | 5 | 535nm interf DR=>122
COc1ccc(C(=O)N=c2sc3c(C)ccc(OC)c3n2C)cc1OC | -3 | 31 | 19 | 0 | nt | nt
COc1ccc2c(c1)OC[C@H]1[C@H]2N2C(=O)c3cc(OC)ccc3NC(=O)[C@@]2(C)[C@H]1c1ccccc1 | 37* | 10 | nt | -1 | 27* | -19
COC(=O)[C@@]12CCCCC3=C1N(CCC3)C(=O)[C@H]2CC(=O)N1CCSCC1 | 0 | nt | nt | nt | nt | nt
S=C(Nc1ccccc1)N1CCCN1c1ccccc1 | 20* | -6 | 6 | -1 | 4 | -8
SMILES | HGIII-sPLA2 inh | UBC13 inh | SUMO HTRF inh | GRIN3A LBD mod | hGIII sPLA2 conf | BODIPY interf | others
Oc1ccc(Nc2nc(-c3cccs3)cs2)cc1 | 23* | 12 | 6 | -8 | 23* | 9.7*
CCCCNC(=S)NNC(=O)c1nn(C)c(C)c1Cl | 23* | 13 | -21 | 0 | 21* | 0
C=CCN=c1scc(-c2ccco2)n1/N=C/c1ccc(O)c(O)c1O | 24* | 10 | 45 | -1 | 37* | -1 | 535nm interf DR=>122
CC(C)(C)c1cc(NC(=O)COC(=O)c2ccc(O)cc2O)n(-c2ccccc2)n1 | -21 | 5 | nt | -5 | nt | nt
Cc1n[nH]c(=S)n1/N=C/c1ccccc1OCc1ccc(Cl)cc1Cl | 20* | -18 | 24 | 16* | 17 | 5
CC1(c2nnnn2Cc2ccccc2)CCCC(=O)N1Cc1cccs1 (stereo not given) | -1 | nt | nt | nt | nt | nt
COc1ccc2c(c1)C1NC(=S)N[C@@](C)(O2)C1C(=O)Nc1ccccc1 (stereo not given in full) | 21* | 6 | 3 | 2 | 24* | -3
CC1=C(C(=O)N(C)C)CC(CC(=O)NC2CCCC2)C(=O)N1CCCN1CCCC1=O (stereo not given) | 15 | nt | nt | nt | nt | nt
COC(=O)c1nc(NNC(=O)c2ccccc2)sc1-c1ccccc1 | 30* | 2 | 10 | 1 | 30* | 0
O=S(=O)(NNc1ccc(Cl)nn1)c1ccc(F)cc1 | 19* | 5 | 0 | 0 | 15 | 8.3*
O=C(CSc1nc2ccccc2c(=O)n1-c1ccc(F)cc1)Nc1ccc(C(=O)O)cc1 | -3 | 2 | 1 | 0 | nt | nt
CCc1ccc(N2C(=O)Nc3ccc(Br)cc3C2(O)C(=O)NCCN(C)C)cc1 (stereo not given) | 20* | 6 | 4 | 2 | 2 | -6
O=C1/C(=C\c2ccccn2)SC(=S)N1Nc1ncc(C(F)(F)F)cc1Cl | nt | -14 | -18 | -5 | nt | nt
CCc1ccc(NC(=O)NNC(=O)c2ccc3ccccc3c2O)cc1 | 32* | 9 | 2 | 7 | 25* | 5
C/C(=N\NC(=S)NCc1ccccc1)c1ccc2ccccc2c1 | 19* | 3 | -34 | -7 | 0 | 2
Cc1[nH]n(C(N)=S)c(=O)c1N=Nc1cccc(Cl)c1 | -11 | -1 | -4 | 10 | nt | nt
CN(C)c1ccc(/C=N/NC(=S)NCc2ccco2)cc1 | 26* | 10 | -3 | -4 | 14 | -4
CCOc1ccc(CSC(=N)N)cc1[N+](=O)[O-] | 22* | -2 | 11 | 1 | 2 | 0
Nc1nc(-c2ccccc2)c(N=Nc2ccc(Cl)cc2)s1 | 19* | -140 | 6 | -3 | 34* | 7.1*
CC(C)CNC(=O)COc1ccc2c3c(c(=O)oc2c1)CCC3 | 21* | 3 | 30 | 1 | -2 | -5
Cc1nc2ccccn2c1C(O)(c1ccccc1)c1ccccc1 | -1 | nt | nt | nt | nt | nt
CCC(C)[C@@H](C(=O)NCC1CCC(C(=O)O)CC1)n1nnc2ccccc2c1=O (stereo not given in full) | 20* | -6 | -4 | -3 | 2 | -4

Screening data as filed in PubChem.
